Sampled rows, rich in hits. Any-hit rate of the full collection: about 2.4%.
PINK1 modulator: PINK1 expression modulation. AID 624263. PINK1 immunofluorescence, high-content cytometry, 24 h. 410,000 compounds, 0.2% hits. Potency, µM (doses to about 76.6 µM), actives largely listed as activators; active = well fitted activation curve with a large enough effect; inconclusive = small, poorly fitted or top-dose-only effect; cell line not stated here; also: nearly all actives have a fitted effect of over 65% in size
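Decision-based qHTS: stable cells, 24 h exposure to five compound concentrations, CCCP as control. Fixed cells stained for PINK1 plus nuclear, mitochondrial and cell markers, cytometer read.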
Nrf2 ARE act: activates Nrf2 signaling. AREc32 ARE-luciferase reporter (MCF7-derived line), luminescence, 24 h. 410,000 compounds, 0.31% hits. Potency, µM (highest dose often 46.1 µM), most hits filed as activators; also: nearly all actives have a fitted effect of over 65% in size
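Luminescent ARE reporter assay in AREc32_Fluc cells: overnight plating at 37 deg C, 24 hr compound incubation, Steady-Glo added, 30 min RT before reading.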
A549 tox: kills or reduces viability of A549 cells in Nrf2 counter-screen; AID 504648; Potency, µM (series often up to 46 µM), most hits filed as inhibitors; 390,000 compounds, 0.16% hits; A549 ARE-Fluc cells, CellTiter-Fluor viability, 18-24 h
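A549 ARE-Fluc cells in 5% FBS OPTI-MEM, 5000 cells/well, rested 2 h then exposed to compounds in concentration-response for 18-24 h at 37 °C. Viability by CellTiter-Fluor fluorescence (Ex 405/Em 525) after 30 min; luciferase luminescence (BugLite, 15 min, RT) read afterwards.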
Epigenetic reg: epigenetic control regulation, reporter derepression; murine LDR cells, GFP reporter derepression, 30 h; Potency, µM (highest dose often 53.9 µM), hits mostly activators; 280,000 compounds, 0.2% hits; also: nearly all actives have a fitted effect of over 60% in size
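Readout is the number of GFP-expressing murine LDR cells, counted by cytometry following washing. Cells were treated with compound for 30 h at 37 C; the stably integrated CMV-GFP locus is normally silent.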
Nrf2 inh: inhibitors of Nrf2 signaling; Potency, µM (titrated, usually from 46 µM), hits mostly inhibitors; AID 504444; A549 ARE-Fluc reporter, luciferase luminescence, 18-24 h; 360,000 compounds, 2.1% hits; also: nearly all actives have a fitted effect of over 60% in size
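Concentration-response testing used A549 ARE_Fluc cells at 5000 cells/well. Following an 18-24 h compound incubation, viability was read by fluorescence (Ex 405/Em 525) and luciferase output by luminescence.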
Numbers stand for hits; 0 = inactive; ? = inconclusive; - = not tested or not shown; [ ] = dose if it differs, or a comment. Unless noted, calls follow the shape of the dose curve; as a rule, active = well fitted curve in the direction sought with a large enough effect; inconclusive = small, poorly fitted or top-dose-only effect, or another doubt; inactive = no such curve, though single readings can be large; an effect the other way counts as inactive or inconclusive.

SMILES	PINK1 modulator	Nrf2 ARE act	A549 tox	Epigenetic reg	Nrf2 inh
Fc1ccc(CN2CCN(C(c3ccccc3)c3ccccc3)CC2)cc1	40µM	0	0	-	0
CC1CCc2nc3ncn(Cc4cccc(F)c4)c(=O)c3cc2C1 (configuration not stated)	0	0	0	0	-
O=C(c1cc2nc(-c3ccccc3)cc(-c3ccccc3)n2n1)N1CCN(C(=O)c2ccco2)CC1	0	0	0	0	23µM
Cc1ccc(CCNC(=O)C2CCN(c3nnc(C)c4c(C)n(-c5ccccc5)nc34)CC2)cc1	0	0	0	0	0
O=c1[nH]ncc(N/N=C\c2cccs2)c1Cl	0	4.47µM	0	0	0
Fc1ccc2cc(-c3ccsc3)ncc2c1	0	8.91µM	0	-	?
COc1cccc(C(=O)OC(C)C(=O)Nc2ccc3c(c2)OCO3)c1 (configuration not stated)	0	0	0	-	?
CCOc1cccc(-c2c(C(=O)N/N=C/c3ccc(C)s3)nnn2-c2nonc2N)c1	0	0	0	-	0
O=C(CN1C(=O)c2ccccc2S1(=O)=O)c1ccc(OC(F)F)cc1	0	0	0	-	?
Fc1ccc(NC(=S)Nc2ccc(Br)cc2)cc1	?	0	?	0	18µM
Cc1c(C(=O)N2CC3CCC2C3)sc2ncnc(NCCc3ccccn3)c12 (configuration not stated)	0	-	-	-	-
Cc1ccc(S(=O)(=O)N2CCN(c3ccnc(-c4cccs4)n3)CC2)cc1	0	-	0	-	15µM
CCC1CN(CCNC(=O)c2cccnc2OC)Cc2cc(OC)ccc2O1 (configuration not stated)	0	-	-	-	-
Cc1ccc2cc(CN(Cc3ccc4c(c3)OCO4)Cc3nnnn3Cc3ccco3)c(=O)[nH]c2c1	0	0	0	0	?
COc1ccc(-c2nc3ccccc3s2)cc1	0	0	0	0	?
COc1ccccc1C1CN(Cc2cccc(C)n2)Cc2ccccc2O1 (configuration not stated)	0	-	-	-	-
CCOc1ccc(NC(=O)C2CCCN(c3nn4cc(-c5ccc(OC)cc5)nc4s3)C2)cc1 (configuration not stated)	0	0	0	0	7.3µM
Cn1nnnc1Sc1ncnc2scc(-c3cccc(C#N)c3)c12	-	-	?	-	16µM
CCc1c(C)nc2ncnn2c1N1CCC(C(=O)NCc2cccs2)CC1	0	0	0	0	18µM
CC(C)=NNc1cnnc2ccc([N+](=O)[O-])cc12	0	3.55µM	-	-	-
CCc1ccc(Oc2nc3c(C)cccn3c(=O)c2/C=C(\C#N)c2nc3ccccc3[nH]2)cc1	?	0	0	11µM	0
O=C(Nc1c(Cl)cc([N+](=O)[O-])cc1Cl)c1cc(Cl)cc(Cl)c1O	14µM	-	?	-	?
O=C(Cn1ccc2cc(S(=O)(=O)N3CCCCCC3)ccc21)NCc1cccc(Cl)c1	0	0	0	0	-
COc1ccc(OC)c(CC2C(=O)Nc3ccc(Br)cc32)c1 (configuration not stated)	0	0	0	0	23.1µM
CCOc1ccc(OCC)c(S(=O)(=O)n2cc(C)nc2CC)c1	0	0	0	0	0
SMILES	PINK1 modulator	Nrf2 ARE act	A549 tox	Epigenetic reg	Nrf2 inh
O=c1[nH][nH]cc1C=Nc1ccc(Cl)cc1Cl	0	0	0	0	0
Cc1ccc(C(=O)N/N=C\c2ccc(Br)o2)o1	-	0	0	0	0
Oc1cccc(-c2nc3c4c(ncn3n2)-c2ccccc2CC42CCCC2)c1	?	0	?	0	23.1µM
CCOC(=O)c1sc(NC(=O)c2ccc(S(=O)(=O)N3CCOCC3)cc2)nc1-c1ccccc1	0	0	0	0	21µM
NC1=C(Br)C(=O)c2ncccc2C1=O	0	0	16µM	-	10µM
COc1ccc(S(=O)(=O)N(C)C[C@H]2Oc3ccc(NC(=O)Nc4ccc(C(F)(F)F)cc4)cc3C(=O)N([C@H](C)CO)C[C@@H]2C)cc1	0	0	?	-	23µM
CCOc1ccc(N=C2NC(=O)S/C2=C\c2ccc(N(C)C)cc2)cc1	?	0	-	7.94µM	?
O=[N+]([O-])c1cccnc1N1CCC(c2cc(-c3cccc(C(F)(F)F)c3)n[nH]2)CC1	0	0	?	0	21µM
Cc1ccc(C)c(-n2nnnc2SCC(=O)NCCC2=CCCCC2)c1	0	0	-	0	18µM
CN(CC(=O)Nc1cccc(F)c1)C(=O)c1cccc(S(=O)(=O)N2CCN(Cc3ccccc3)CC2)c1	0	0	-	-	-
CCN(CC)C(=S)SSC(=S)N(CC)CC	0	0	0	0.251µM	-
CCC(Sc1nc(-c2ccccc2)[nH]c1S(=O)(=O)c1ccc(C)cc1)C(=O)O (configuration not stated)	0	0	0	0	0
COc1cccc(C(=O)Nc2ccc(N3CCN(C(=O)c4cccs4)CC3)cc2)c1	0	0	?	-	21µM
COc1ccccc1NC(CC(=O)c1ccccc1)C(=O)OCC(=O)c1ccc(C)cc1 (configuration not stated)	0	0	0	0	?
CCOC(=O)NC(=O)/C(C#N)=N\Nc1cccc(Cl)c1	16µM	0	0	0	?
CCN(c1ccccc1)c1ncnc2c1cnn2-c1ccc(OC)cc1	0	0	0	0	-
CCN(CC)C(=S)SCC(=O)c1ccccc1	0	0	-	0	?
O=c1[nH]ncc(N/N=C\c2ccncc2)c1Cl	0	0	0	0	0
COc1ccc(-n2nnnc2SCC(=O)N2CCOCC2)cc1	0	0	0	0	?
CC(=O)OCC(=O)Nc1ccc([N+](=O)[O-])cc1Cl	0	0	0	0	0
Cc1nc2ccccn2c1-c1csc(Nc2cccc(O)c2)n1	0	0	0	0	0
Cc1cc(C(=O)Nc2ccc(Br)cc2)cs1	0	11µM	0	-	?
CCC(C)N(CC(=O)Nc1cccc(C)c1C)C(=O)CCl (configuration not stated)	0	7.94µM	0	0	?
COc1ccc(CCNC(=O)C(=O)NCC(c2ccc3c(c2)OCO3)N2CCOCC2)cc1OC (configuration not stated)	0	0	0	0	-
CC(OC(=O)c1cccc(NS(C)(=O)=O)c1)C(=O)Nc1ccc2c(c1)OCO2 (configuration not stated)	0	0	0	-	23µM
Fc1ccc(NC(=S)Nc2ccc(F)c(Cl)c2)cc1Cl	39.8µM	0	0	0	?
COc1ccc(NC(=O)CC2C(=O)N(C)C(=S)N2CCc2ccccc2F)cc1 (configuration not stated)	16µM	0	0	0	?
CCNc1ccc(/C=C/c2ccnc3ccccc23)cc1	0	-	-	-	-
Cc1ncc2c(c1CNC(=O)c1cncs1)CCN(C(=O)c1csc(-c3cccs3)n1)C2	0	-	-	-	-
O=C(c1cccs1)N1CCCC(N2CCN(c3cccc(C(F)(F)F)c3)CC2)C1 (configuration not stated)	0	0	0	-	20.6µM

High-throughput results (PubChem)
